# Compound activity as filed in PubChem.
# Only a selection was taken, and hits are over-represented in it overall.
# a7 integrin act – qHTS for Activators of Integrin-Mediated Alleviation for Muscular Dystrophy; hit rate 0.064% among 350,000; AID 624291, 2012; Potency, µM (highest dose often 38.3 µM), for the others: at the highest dose activation, most hits filed as activators; alpha7betagal myoblasts, beta-gal FDG fluorescence, 48 h;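 further: potency means the concentration at half of the fitted maximal effect; 100% = response of the positive control SU9516; nearly all actives have a fitted effect of over 60% in size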
#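 alpha7betagal+/- myoblasts (passage 13, 250/well) treated 48 h at 37C with compounds at 1:260 dilution of DMSO stock. Lysed, then beta-galactosidase activity read as FDG fluorescence (ex 480/em 540) after 30 min, with pre-read for autofluorescence.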
# ERG Ets-DNA blk – qHTS for Small Molecule Inhibitors of the ERG Ets/DNA interaction; AID 624246, 2012; Potency, µM (doses to about 76.9 µM), inactives show at the highest dose FP activity, negative = inhibition, actives largely listed as inhibitors; Transcriptional regulator ERG (Homo sapiens), P11308; fluorescence polarization, His-ERG Ets domain / labelled DNA; hit rate 0.028% among 370,000; active means well fitted inhibition curve with a large enough effect in the polarisation, with a control signal flat; inconclusive means small, poorly fitted or top-dose-only effect, or effect the other way, or a change in a side signal; inactive means no such curve, though single readings can be large or run the other way; the % refers to the polarisation;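 further: polarization taken with two DNA probes labelled with fluorescein and Texas red; potency means the concentration at half of the fitted maximal effect; % of control where 0% means no effect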
# Target sequence (P11308 whole entry, looked up, the tested form may be a part): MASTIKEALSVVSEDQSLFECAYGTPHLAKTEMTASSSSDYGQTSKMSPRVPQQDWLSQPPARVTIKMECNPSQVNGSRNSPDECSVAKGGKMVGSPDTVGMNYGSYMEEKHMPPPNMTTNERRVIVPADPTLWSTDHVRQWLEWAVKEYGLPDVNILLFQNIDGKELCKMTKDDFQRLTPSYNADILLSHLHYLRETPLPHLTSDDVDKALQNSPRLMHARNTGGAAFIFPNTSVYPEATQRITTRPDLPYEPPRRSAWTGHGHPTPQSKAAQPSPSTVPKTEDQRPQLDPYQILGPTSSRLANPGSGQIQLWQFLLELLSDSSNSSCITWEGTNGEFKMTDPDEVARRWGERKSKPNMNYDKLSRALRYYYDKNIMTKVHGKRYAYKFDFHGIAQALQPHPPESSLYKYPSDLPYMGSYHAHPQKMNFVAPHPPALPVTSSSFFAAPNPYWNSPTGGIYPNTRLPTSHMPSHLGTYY
#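 His-tagged ERG Ets domain (1 uM in the protein solution; 300mM KCl, 50mM Tris-HCl, 1mM EDTA, 1mM DTT, pH 7.5) received compound, then a probe mix of 5 nM fluorescein-DNA and 100nM Texas-615-DNA. Fluorescence polarization was read for both dyes.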
# Giardia killer – Small Molecules that selectively kill Giardia lamblia: qHTS | Giardia lamblia trophozoite viability | activity change, % at 7.66 µM, hits read low | hit rate 0.15% among 340,000; in the data active means activity change below about -80%; inconclusive means between about -30% and that limit;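 further: parasites exposed to compound for two days anaerobically before the ATP read; on the % scale 0 is the no-effect control and ±100 the full control effect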
#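 Giardia trophozoites, 100 cells per well, were exposed to compounds for 48 hrs at 37 deg C under anaerobic conditions; viability was then read as ATP content by bioluminescence after 15-30 min at room temperature.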
# Gal4-VP16 FLuc – VP16 counterscreen qHTS for inhibitors of ROR gamma transcriptional activity; Drosophila S2 Gal4-VP16 UAS-luciferase, luminescence, 20 h; Potency, µM (series often up to 53.6 µM), for inactives: top-dose activity, negative = inhibition, actives largely listed as inhibitors; hit rate 3.5% among 310,000; AID 2546, 2010;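 further: Gal4-VP16 expression switched on by copper sulfate through the metallothionein promoter; potency means the concentration at half of the fitted maximal effect; on the % scale 0 is the no-effect control and ±100 the full control effect; nearly all actives have a fitted effect of over 50% in size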
# RORg inh – qHTS for inhibitors of ROR gamma transcriptional activity | Nuclear receptor ROR-gamma (Mus musculus), P51450 | Drosophila S2 Gal4-RORgamma UAS-luciferase reporter, 20 h | Potency, µM (series often up to 53.6 µM), for the others: top-dose activity change, negative = inhibition, usual class: inhibitors | hit rate 5.4% among 310,000 | AID 2551, 2010; further: potency means the concentration at half of the fitted maximal effect; on the % scale 0 is the no-effect control and ±100 the full control effect; nearly all actives have a fitted effect of over 60% in size
#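 Read-out: Photinus luciferase luminescence; inhibitors lower reporter signal. Insect Schneider cells with Gal4-ROR gamma fusion under metallothionein promoter, UAS reporter; 700 uM final copper sulfate induction, 20 hr, ambient temperature.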
# Starred values were filed as active, the others as inactive; u = inconclusive; x = no result shown; [ ] = another dose, or the depositor's remark. Unless noted, the call rests on the fitted dose curve; in most records, active means well fitted curve in the direction sought with a large enough effect; inconclusive means small, poorly fitted or top-dose-only effect, or another doubt; inactive means no such curve, though single readings can be large; an effect the other way counts as inactive or inconclusive.
SMILES,a7 integrin act,ERG Ets-DNA blk,Giardia killer,Gal4-VP16 FLuc,RORg inh
CCOc1ccc(OCC(=O)Nc2nccs2)cc1,25.5%,11.7%,u,-13.6%[10 µM],12.6µM*
Cc1ccc(N=Nc2c(C)[nH]n(-c3ccccc3)c2=O)c(C)c1,2.3%,-0.8%,18.1,17.8µM*,u
COc1cccc(C(=O)Nc2ccc(NC(=O)C(C)(C)C)cn2)c1,10.8%,-1.1%,u,8.91µM*,7.08µM*
O=S(=O)(c1ccccc1)N1CCC2(CC1)CN(c1ccccn1)C2,x,x,x,10.4%,-1.9%
c1ccc2sc(NN=C3CCCCCC3)nc2c1,14.2%,u,-0.8,u,3.98µM*
O=C(Nc1ccccc1)Nc1cccc(C(F)(F)F)c1,5.7%,6.0%,-7.2,-6.4%,u
COc1ccccc1CCNC(=O)Cc1c(C)c2cc3c(C(C)(C)C)coc3c(C)c2oc1=O,x,3.5%,x,x,x
C/C(=N\NC(=S)NCc1ccccc1)c1ccc(C#N)cc1,-2.8%,-5.2%,-10.7,7.08µM*,2.82µM*
C[C@H](CO)N1C[C@H](C)[C@H](CN(C)C(=O)C2CC2)OCc2cnnn2CCCC1=O,11.4%,x,x,x,x
S=C1SCN(Cc2cccs2)CN1Cc1cccs1,-30.7%,x,x,x,x
CC1=NN(C(=O)c2ccccc2C)C(O)(c2ccc(Cl)cc2)C1 (centres undefined),-22.9%,-1.8%,-16.2,7.94µM*,6.31µM*
CCC(C(=O)NC(C)c1ccccc1)C(=O)NC(C)c1ccccc1 (centres undefined),0.0%,-1.2%,-24.0,1.6%,-15.6%
O=C(C#Cc1ccccc1)c1ccc([N+](=O)[O-])cc1,-26.7%,2.9%,5.8,7.94µM*,11.2µM*
Clc1nc(NCC2CCCO2)c2[nH]cnc2n1 (centres undefined),x,x,15.6,x,x
CCc1ccc2nc(N3CCN(C(=O)c4ccccc4)CC3)sc2c1,x,-14.1%,x,x,x
COc1ccccc1NC(=O)c1ccc2c(c1)N(CC(=O)NC(C)C)C(=O)C(C)(C)O2,-61.3%,3.4%,11.6,13.6%,-20.8%
CCn1c(SCC(=O)N/N=C/c2ccc(OC)c(OC)c2)nc2ccccc21,-7.0%,-1.7%,-11.3,0.1%[0.365 µM],21.4%
O=C(NC(=S)N(CCCCO)C1CCCCC1)c1sc2ccccc2c1Cl,-53.1%,x,-4.9,0.891µM*,0.1µM*
S=c1[nH]nc(-c2ccccc2)n1/N=C/c1cccc(Cl)c1,u,1.2%,-21.4,4.47µM*,5.62µM*
CN1CCN(S(=O)(=O)c2ccc(C#N)cc2)C(c2ccccc2)C1 (centres undefined),1.8%,-1.0%,-7.5,x,x
CCc1n[nH]c(=S)n1/N=C/C(C)=C\c1ccccc1,3.6%,3.7%,2.1,5.62µM*,7.08µM*
CN(CCCNC(=O)c1cc2c(Cl)nc3ccccc3c2s1)Cc1ccccc1,-60.5%,-1.1%,4.6,11.2µM*,u
Cc1ccc(CNC(=O)CCNC(=O)c2ccco2)cc1,16.9%,1.7%,-1.8,23.9%,32.9%
CCOc1cc(/C=C2/C(=N)N3C=CSC3=NC2=O)ccc1OCCCOc1ccccc1C,-14.1%,18.7%,-11.4,u,-71.2%
CCN(c1ccccc1)S(=O)(=O)c1ccc(C(=O)Nc2nnc(COC)o2)cc1,-27.6%,-0.1%,3.0,1.26µM*,0.562µM*
SMILES,a7 integrin act,ERG Ets-DNA blk,Giardia killer,Gal4-VP16 FLuc,RORg inh
Cc1cc(C)c(C#N)c(SCc2nnc(-c3ccccc3)o2)n1,-18.3%,-6.2%,-11.9,u,u
CC(C)c1ccc(N2C(=O)CC(Sc3ncccn3)C2=O)cc1 (centres undefined),0.9%,11.6%,-16.4,u,u
Cc1c(Cl)cccc1NC(=O)CC(Cc1ccccc1)C(=O)O (centres undefined),5.5%,-12.2%,1.4,2.7%,2.7%
COc1ccc(/C=C/C(=O)Nc2ccc3c(c2)CCC3)cc1OC,-12.6%,10.5%,29.6,3.98µM*,u
CC(C)CCn1cnc2c(oc3nc4c(cc32)CCCC4)c1=O,-5.1%,-2.7%,u,u,10µM*
COc1cc(CNCc2ccccn2)ccc1OCc1ccccc1Cl,-28.3%,1.3%,13.7,u,14.1µM*
COc1cccc(CNC(=S)Nc2ccc(Cl)cc2C)c1,-12.9%,0.3%,9.4,6.31µM*,6.31µM*
O=C(Nc1ccccc1)c1nc2ccccc2s1,-18.0%,2.3%,-15.8,-26.4%,-32.1%
CC(C)(C)c1ccc(C(=O)NCC(=O)N2CCCC2)cc1,-6.2%,-4.6%,7.0,u,20.7%
COc1ccc(NC(=O)C(=O)Nc2cccc3cccnc23)c(OC)c1,24.3%,1.5%,-5.2,2.51µM*,1.41µM*
c1ccc(-c2nc(-c3ccccn3)no2)cc1,1.1%,-7.5%,u,2µM*,2.24µM*
O=c1c(CCc2ccccc2)nc2cnc(N3CCNCC3)nc2n1Cc1ccc(F)cc1,x,x,x,u,4.47µM*
CC(=O)c1ccc(NC(=O)c2ccn(C(=O)OCC(C)C)n2)cc1,13.1%,0.1%,-10.9,-25.7%,-15.4%
CNC(=S)NNC(=O)c1ccc(=O)n(Cc2ccc(Cl)cc2Cl)c1,0.0%,3.7%,0.1,u,12.6µM*
Brc1ccc(CNCCCSc2nnnn2-c2ccccc2)cc1,x,-4.5%,x,x,x
Cc1c(C)c2ccc(OCC(=O)Nc3ccccn3)c(C)c2oc1=O,u,-9.3%,-98.0*,u,u
COCCNC(=S)NC12CC3CC(CC(C3)C1)C2,2.1%,-0.1%,2.1,4.47µM*,3.55µM*
CCCOc1ccccc1Cn1c(=O)oc2ccccc21,9.0%,23.9%,-24.6,-10.3%,-16.6%
Cc1cc(OC(F)F)ccc1NC(=S)NCCc1ccccc1,-10.3%,-9.8%,-3.6,10µM*,7.94µM*
CN(C)c1ncnc2ccc(-c3ccc4c(c3)OCO4)cc12,x,x,x,-3.0%,-3.3%
CCNc1ncc2nc(CCc3ccccc3)c(=O)n(CCC#N)c2n1,x,x,x,2.4%,8.7%
CCOc1ccc(C2NC(=O)C(C#N)=C(S)N2c2cccc(C)c2)cc1OC (centres undefined),14.7%,4.6%,-10.6,-10.5%,-33.9%
CC1=NN(C(=O)c2csc(C(C)C)c2)C(O)(C(F)(F)F)C1 (centres undefined),18.5%,-14.1%,-16.3,4.47µM*,5.01µM*
Cc1ccccc1CC(=O)N1CCCC1,-9.6%,-16.2%,-25.6,-3.8%,-35.7%
COc1cccc(C#CC2=CC(=O)CC(C)(C)C2)c1,-44.2%,x,x,x,x
COc1ccc(-c2cc(C(=O)c3c(N)n(C)c(=O)n(C)c3=O)c3ccccc3n2)cc1,14.1%,2.0%,u,11.2µM*,14.1µM*
CCC(C)(C)NC(=S)Nc1ccc(-c2nc3ccc(C)cc3s2)cc1,-2.2%,4.1%,-1.8,-15.5%,8.3%
Cc1cccc(/C=N/Nc2nncc3ccccc23)c1,-7.4%,6.3%,-22.8,20µM*,2.51µM*
NC(=O)c1ccccc1N/C=C/C(=O)c1cccs1,17.1%,-1.9%,-2.4,10.8%,u
C=C1CCN(C(Cc2ccccc2)C(=O)O)S(=O)(=O)c2ccccc21 (centres undefined),x,x,2.5,-2.3%,-7.3%
